Assay [1] in a line: qHTS of pediatric cancer cell lines to identify multiple opportunities for drug repurposing: Primary screen for Saos-2 cells (AID 1347097). Further: nearly all actives have a fitted effect of over 40% in size. Further: potency means the concentration at half of the fitted maximal effect. The following applies: Saos-2 viability, CellTiter-Glo ATP luminescence, 48 h; series mostly up to 46 µM. In outline:
(§1)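 Luminescence from CellTiter-Glo served as readout of metabolically active cells after 48 h compound exposure. Titrations: MIPE 11-point, from 0.78 nM; NPC 8-point, from 0.59 nM (final). Concentration-response curves came straight from the primary screen.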

The nature of assay [2]: qHTS of pediatric cancer cell lines to identify multiple opportunities for drug repurposing: Primary screen for BT-12 cells (AID 1347101). Further: potency means the concentration at half of the fitted maximal effect; nearly all actives have a fitted effect of over 25% in size. The following applies: BT-12 viability, CellTiter-Glo luminescence, 48 h; series mostly up to 57.3 µM. In outline:
(§2)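 Cells (500-1,000/well) rested 5 h, then received compounds for 48 h; metabolically active cells were measured by CellTiter-Glo luminescence. Final concentrations spanned up to 46 µM (MIPE, 11-point) or 0.59 nM-46 µM (NPC, 8-point) in primary screens, 11-point in follow-ups.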
For orientation: qHTS replaces the single test concentration by a dilution series.

Assay [3] in a line: qHTS of pediatric cancer cell lines to identify multiple opportunities for drug repurposing: Primary screen for Rh18 cells (AID 1347102). Further: nearly all actives have a fitted effect of over 65% in size. Further: potency means the concentration at half of the fitted maximal effect. The following applies: Rh18 rhabdomyosarcoma viability, CellTiter-Glo luminescence, 48 h; series mostly up to 46 µM. The gist of the method: (§3)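 Viability after 48 h compound treatment at 37C, 500-1,000 cells/well, read as ATP luminescence with CellTiter-Glo. Primary screens used 11-point (MIPE, 0.78 nM-46 µM) or 8-point (NPC, 0.59 nM-46 µM) final concentrations; follow-up screens used 11-point dilutions.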

Assay [4] in a line: qHTS of pediatric cancer cell lines to identify multiple opportunities for drug repurposing: Primary screen for RD cells (AID 1347104). Further: nearly all actives have a fitted effect of over 55% in size. Further: potency means the concentration at half of the fitted maximal effect. The following applies: RD rhabdomyosarcoma viability, CellTiter-Glo luminescence, 48 h; series mostly up to 46 µM. The gist of the method:
as §1

The nature of assay [5]: qHTS of pediatric cancer cell lines to identify multiple opportunities for drug repurposing: Primary screen for OHS-50 cells (AID 1347103). Further: nearly all actives have a fitted effect of over 40% in size. Further: potency means the concentration at half of the fitted maximal effect. The following applies: OHS-50 osteosarcoma viability, CellTiter-Glo luminescence, 48 h; series mostly up to 57.3 µM. In outline:
as §2

Assay [6] is described as follows: qHTS of pediatric cancer cell lines to identify multiple opportunities for drug repurposing: Primary screen for LAN-5 cells (AID 1347100). The following applies: LAN-5 neuroblastoma viability, CellTiter-Glo luminescence, 48 h; series mostly up to 46 µM. The gist of the method:
as §3

Assay [7] in a line: qHTS of pediatric cancer cell lines to identify multiple opportunities for drug repurposing: Primary screen for MG 63 (6-TG R) cells (AID 1347105). Further: nearly all actives have a fitted effect of over 50% in size. The following applies: MG 63 (6-TG R) viability, CellTiter-Glo, 48 h; series mostly up to 46 µM. In outline:
as §1

Assay [8] is described as follows: qHTS of pediatric cancer cell lines to identify multiple opportunities for drug repurposing: Primary screen for SK-N-SH cells (AID 1347098). Further: potency means the concentration at half of the fitted maximal effect; nearly all actives have a fitted effect of over 65% in size. The following applies: SK-N-SH viability, CellTiter-Glo luminescence, 48 h; series mostly up to 57 µM. In outline: as §2
Assay [9] in a line: qHTS of pediatric cancer cell lines to identify multiple opportunities for drug repurposing: Primary screen for NB1643 cells (AID 1347099). Further: potency means the concentration at half of the fitted maximal effect; nearly all actives have a fitted effect of over 50% in size. The following applies: NB1643 neuroblastoma viability, CellTiter-Glo luminescence, 48 h; series mostly up to 46 µM. The gist of the method: as §1

The source of these data is PubChem BioAssay (NCATS).

The structures appear in SMILES notation. Records with an inconclusive call do not appear. Activity calls are given as the source filed them. The call rests on the fitted dose curve; in most records, active means well fitted curve in the direction sought with a large enough effect; inconclusive means small, poorly fitted or top-dose-only effect, or another doubt; inactive means no such curve, though single readings can be large; an effect the other way counts as inactive or inconclusive.

As for `CC(C)CC(=O)Nc1n[nH]c2c1CN(C(=O)C1CCN(C)CC1)C2(C)C`, the Potency in assay [1] was 5.26 µM (active); in assay [2], 2.43 µM (active); in assay [4], 2.35 µM (active). Besides, in [3], the Potency entry was “inactive”.
Consider `COc1cc(C(=O)NS(=O)(=O)c2ccccc2C)ccc1Cc1cn(C)c2ccc(NC(=O)OC3CCCC3)cc12`, for which the Potency in assay [1] is 20.9 µM (active); in [3] it was 26.4 µM (active); in assay [5], 21.7 µM (active); in assay [4], 37.2 µM (active).
For `C1Cc2[nH]nc(-c3nn[nH]n3)c2C1`, the Potency result in assay [1], in [6], in assay [3], in assay [5], in assay [4] and in assay [7] was “inactive” in each case.
As for `Cc1cccc(C=NNc2cc(N3CCOCC3)nc(OCCc3ccccn3)n2)c1`, the Potency in assay [8] was 24.1 µM (active); in assay [9], 16.6 µM (active); in [5], 24.3 µM (active). Besides, in assay [7], the Potency result is “inactive”.
As to `C=CC(=O)Nc1cccc(Oc2nc(Nc3ccc(N4CCN(C)CC4)cc3OC)ncc2Cl)c1`, the Potency in assay [1] is 6.62 µM (active); in [9], 1.18 µM (active); in assay [2], 34.3 µM (active); in [3] it was 20.9 µM (active); in [5] it was 4.85 µM (active); in [4] it was 7.43 µM (active).
With `COc1cccc(Nc2c(C(N)=O)cnc3c(C)cc(S(=O)(=O)c4cccc(C(=O)N(C)C)c4)cc23)c1`, the Potency entry in [1], in [3], in assay [4] and in [7] was “inactive” in each case. Also, in assay [5], the Potency is 10.6 µM (active).
Consider `OCCCNc1cc(-c2ccnc(Nc3cccc(Cl)c3)n2)ccn1`, for which the figures for the Potency in assay [1], in assay [2] and in [4] were 0.148 µM (active), 0.193 µM (active) and 0.235 µM (active), respectively.
